The source made the active and inactive calls. How the source made its calls: active means hit-call score of the fitted dose curve at least 0.9, where 1 is the maximum; inactive means score below 0.9.
Key:
[1] = ATG_GLI_CIS: Attagene CIS-FACTORIAL HepG2 Assay for human Zinc Finger Protein GLI1 (AID 2282945); details: HepG2, Attagene cis-factorial reporter mRNA, GLI element; actives raise or lower the signal
Outline: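 Bidirectional curve fits relative to DMSO, using reporter mRNA levels from RT-PCR plus capillary electrophoresis. Cells were HepG2 transiently carrying cis-regulated reporter constructs, harvested 24 h after dosing.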

[2] = ATG_GRE_CIS: Attagene CIS-FACTORIAL HepG2 Assay for human Glucocorticoid Response Elements (GRE) (AID 2282947); details: HepG2 GRE cis-reporter, Attagene multiplex mRNA; actives raise or lower the signal
Outline: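 Reporter transcripts read by RT-PCR with capillary electrophoresis fluorescence after a 24 h chemical exposure of HepG2 cells transiently transfected with multiple cis-element reporter units. Gain or loss fitted against DMSO.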

[3] = ATG_ISRE_CIS: Attagene CIS-FACTORIAL HepG2 Assay for human Interferon Regulatory Factor 1 (IRF1) binding to an Interferon-Stimulated Response Element (ISRE) (AID 2282948); details: HepG2 ISRE cis-reporter (Attagene), mRNA transcription readout; actives raise or lower the signal
Outline: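 Signal reflects induction or loss of ISRE-linked reporter mRNA in transiently transfected HepG2 cells after a 24 h treatment, detected by fluorescent RT-PCR fragments on capillary electrophoresis and normalised to DMSO.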

[4] = ATG_M_32_CIS: Attagene CIS-FACTORIAL HepG2 Assay for M32 Transcription Factor (Internal Marker) (AID 2282949); details: HepG2 Attagene cis-factorial M32 reporter, mRNA; actives raise or lower the signal;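 further: background control marker of the multiplexed CIS panel rather than a real target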
Outline: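 HepG2 human liver cells transiently transfected with cis-promoter-driven multiple reporter transcription units, dosed 24 h. Reporter mRNA quantified by RT-PCR, FAM-labelled primer extension, HpaI digest and capillary electrophoresis; bidirectional fit versus DMSO baseline.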

[5] = ATG_M_06_CIS: Attagene CIS-FACTORIAL HepG2 Assay for M06 Transcription Factor (Internal Marker) (AID 2282950); details: HepG2 Attagene CIS-FACTORIAL M06 internal marker reporter; actives raise or lower the signal
Outline: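 Fluorescence-labelled RT-PCR products from cis-promoter reporter units, cut with HpaI and resolved by capillary electrophoresis, give the signal. Cells are human HepG2, dosed for 24 h. Serves as background control, fitted relative to DMSO.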

[6] = target: Hypoxia-inducible factor 1-alpha (Homo sapiens) (UniProt Q16665); assay: ATG_HIF1a_CIS: Attagene CIS-FACTORIAL HepG2 Assay for human Hypoxia Inducible Factor 1 (HIF1A) (AID 2282951); details: HepG2 Attagene cis-factorial HIF1a reporter transcription; actives raise or lower the signal
Outline: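 HepG2 cells transiently transfected with multiple cis-regulated reporter transcription units measure endogenous transcription factor activity. After 24 h exposure, reporter mRNA is quantified by RT-PCR with 6-FAM labelling, HpaI digestion and capillary electrophoresis. Bidirectional fitting against DMSO.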

[7] = target: Hepatocyte nuclear factor 6 (Homo sapiens) (UniProt Q9UBC0); assay: ATG_HNF6_CIS: Attagene CIS-FACTORIAL HepG2 Assay for human Hepatocyte Nuclear Factor 6 (HNF6) (AID 2282952); details: HepG2 Attagene cis-factorial HNF6 reporter transcription; actives raise or lower the signal
Outline: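 Twenty-four-hour chemical treatment of reporter-transfected HepG2 cells precedes RNA isolation, DNase-treated reverse transcription and PCR of reporter sequences. Labelled fragments are sized by capillary electrophoresis and fitted bidirectionally versus DMSO.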

[8] = target: Heat shock factor protein 1 (Homo sapiens) (UniProt Q00613); assay: ATG_HSE_CIS: Attagene CIS-FACTORIAL HepG2 Assay for human Heat Shock Transcription Factor 1 (HSE) (AID 2282953); details: HepG2 HSE cis-reporter, Attagene RNA transcription; actives raise or lower the signal
Outline: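 After a 24 h incubation with test chemical, transfected HepG2 cells were harvested for RNA; reporter transcripts were measured by RT-PCR and capillary electrophoresis. Values reflect gain or loss of signal relative to DMSO.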

[9] = ATG_MRE_CIS: Attagene CIS-FACTORIAL HepG2 Assay for human Metal Responsive Element (MRE) (AID 2282954); details: HepG2 MRE cis-reporter transcription, Attagene multiplex; actives raise or lower the signal
Outline: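 Endogenous MRE-dependent transcription read as reporter mRNA in transiently transfected human HepG2 cells at 24 h. RNA reverse-transcribed, PCR-amplified, labelled and resolved by capillary electrophoresis; gain or loss relative to DMSO.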

[10] = ATG_PBREM_CIS: Attagene CIS-FACTORIAL HepG2 Assay for human Phenobarbital-responsive Enhancer Module (PBREM) (AID 2282955); details: HepG2 PBREM cis-reporter, Attagene multiplexed transcription; actives raise or lower the signal
Outline: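 HepG2 cells transiently transfected with multiple cis-regulated reporter units measure endogenous transcription factor activity; 24 h compound exposure. Reporter mRNA quantified by RT-PCR, fluorescent labelling, HpaI digestion and capillary electrophoresis; bidirectional fit versus DMSO.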

Chain of Hypoxia-inducible factor 1-alpha (Homo sapiens) (Q16665 whole entry, looked up): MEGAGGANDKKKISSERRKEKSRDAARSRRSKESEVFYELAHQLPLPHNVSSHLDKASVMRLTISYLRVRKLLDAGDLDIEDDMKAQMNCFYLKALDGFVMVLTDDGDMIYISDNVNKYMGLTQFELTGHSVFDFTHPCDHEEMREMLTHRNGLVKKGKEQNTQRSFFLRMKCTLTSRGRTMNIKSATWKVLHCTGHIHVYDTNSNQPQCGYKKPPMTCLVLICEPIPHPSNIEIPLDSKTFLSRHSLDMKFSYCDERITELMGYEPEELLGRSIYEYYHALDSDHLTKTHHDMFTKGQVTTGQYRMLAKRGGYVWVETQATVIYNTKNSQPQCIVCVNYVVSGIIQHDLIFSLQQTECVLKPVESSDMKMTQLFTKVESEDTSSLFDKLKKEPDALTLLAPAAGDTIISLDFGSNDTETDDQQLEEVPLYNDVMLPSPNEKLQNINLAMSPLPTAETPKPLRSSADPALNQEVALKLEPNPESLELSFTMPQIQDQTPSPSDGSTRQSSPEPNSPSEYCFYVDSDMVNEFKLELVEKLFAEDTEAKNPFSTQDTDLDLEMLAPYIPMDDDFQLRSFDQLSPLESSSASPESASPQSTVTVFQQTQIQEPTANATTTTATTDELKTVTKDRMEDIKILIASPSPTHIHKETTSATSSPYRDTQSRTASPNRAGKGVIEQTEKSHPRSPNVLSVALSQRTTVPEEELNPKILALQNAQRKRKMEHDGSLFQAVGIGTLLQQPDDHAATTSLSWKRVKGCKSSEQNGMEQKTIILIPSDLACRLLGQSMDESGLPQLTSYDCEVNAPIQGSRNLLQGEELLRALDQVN
Chain of Heat shock factor protein 1 (Homo sapiens) (Q00613 whole entry, looked up): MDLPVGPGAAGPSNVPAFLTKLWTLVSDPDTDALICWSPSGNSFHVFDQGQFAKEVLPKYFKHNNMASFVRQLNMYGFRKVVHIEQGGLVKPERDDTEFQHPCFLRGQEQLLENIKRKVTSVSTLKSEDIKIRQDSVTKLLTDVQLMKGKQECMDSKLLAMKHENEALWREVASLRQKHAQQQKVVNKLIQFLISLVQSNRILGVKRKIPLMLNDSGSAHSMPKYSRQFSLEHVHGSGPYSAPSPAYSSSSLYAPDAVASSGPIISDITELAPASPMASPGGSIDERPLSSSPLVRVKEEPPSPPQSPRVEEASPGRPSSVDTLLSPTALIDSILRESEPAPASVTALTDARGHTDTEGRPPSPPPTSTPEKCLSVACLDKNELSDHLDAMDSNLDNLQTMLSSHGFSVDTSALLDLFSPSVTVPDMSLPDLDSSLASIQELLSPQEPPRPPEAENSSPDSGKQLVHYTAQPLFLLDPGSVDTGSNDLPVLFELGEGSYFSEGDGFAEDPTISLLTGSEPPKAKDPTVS
Chain of Hepatocyte nuclear factor 6 (Homo sapiens) (Q9UBC0 whole entry, looked up, the tested form may be a part): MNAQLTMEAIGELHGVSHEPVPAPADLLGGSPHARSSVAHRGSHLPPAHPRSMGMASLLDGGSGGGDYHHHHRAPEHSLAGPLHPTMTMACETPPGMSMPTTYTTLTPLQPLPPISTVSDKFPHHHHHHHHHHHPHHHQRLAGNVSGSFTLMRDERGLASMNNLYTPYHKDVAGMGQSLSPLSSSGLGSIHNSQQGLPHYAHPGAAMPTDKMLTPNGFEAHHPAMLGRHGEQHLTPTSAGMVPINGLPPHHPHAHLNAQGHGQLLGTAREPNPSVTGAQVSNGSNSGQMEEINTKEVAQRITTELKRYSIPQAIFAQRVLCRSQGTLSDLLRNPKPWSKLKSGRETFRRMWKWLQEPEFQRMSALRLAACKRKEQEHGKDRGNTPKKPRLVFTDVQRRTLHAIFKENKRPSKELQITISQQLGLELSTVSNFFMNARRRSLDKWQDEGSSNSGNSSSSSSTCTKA

Row | Structure (SMILES) | outcome [1] | outcome [2] | outcome [3] | outcome [4] | outcome [5] | outcome [6] | outcome [7] | outcome [8] | outcome [9] | AC50 [9] | outcome [10] | AC50 [10] | AC50 [6] | AC50 [7] | AC50 [8]
1 | N#CN=C1SCCN1Cc1ccc(Cl)nc1 | inactive | inactive | inactive | inactive | inactive | inactive | inactive | inactive | inactive | – | – | – | – | – | –
2 | CCC(C)n1c(=O)[nH]c(C)c(Br)c1=O (stereo unspecified) | inactive | – | inactive | inactive | inactive | inactive | inactive | inactive | inactive | – | – | – | – | – | –
3 | CC1(C)C(C(=O)OC(C#N)c2cccc(Oc3ccccc3)c2)C1(C)C (stereo unspecified) | inactive | – | inactive | inactive | inactive | inactive | inactive | inactive | – | 10.8 µM (active) | – | – | – | – | –
4 | CN=C=S | inactive | – | inactive | inactive | inactive | inactive | inactive | inactive | – | 26.1 µM (active) | inactive | – | – | – | –
5 | CC(C)Nc1nc(Cl)nc(NC(C)C)n1 | inactive | – | inactive | inactive | inactive | inactive | inactive | inactive | inactive | – | – | – | – | – | –
6 | CCOc1nc(C(Cl)(Cl)Cl)ns1 | inactive | – | inactive | inactive | inactive | inactive | inactive | inactive | inactive | – | – | – | – | – | –
7 | CC1(C)CON(Cc2ccccc2Cl)C1=O | inactive | – | inactive | inactive | inactive | inactive | inactive | inactive | inactive | – | – | – | – | – | –
8 | O=P(O)(O)CCCl | inactive | – | inactive | inactive | inactive | inactive | inactive | inactive | inactive | – | inactive | – | – | – | –
9 | CCNP(=S)(OC)O/C(C)=C/C(=O)OC(C)C (stereo unspecified) | inactive | inactive | inactive | inactive | inactive | inactive | inactive | inactive | inactive | – | – | 14.7 µM (active) | – | – | –
10 | COCC(=O)N(c1c(C)cccc1C)C(C)C(=O)OC (stereo unspecified) | inactive | – | inactive | inactive | inactive | inactive | inactive | inactive | inactive | – | inactive | – | – | – | –
11 | CC(C)=CC1C(C(=O)OCc2coc(Cc3ccccc3)c2)C1(C)C (stereo unspecified) | inactive | inactive | inactive | inactive | inactive | inactive | inactive | inactive | – | 50 µM (active) | – | 14.6 µM (active) | – | – | –
12 | CCCN(CC)CC1COC2(CCC(C(C)(C)C)CC2)O1 (stereo unspecified) | inactive | inactive | inactive | inactive | inactive | – | – | – | – | 50 µM (active) | – | 16.1 µM (active) | 22.7 µM (active) | 50 µM (active) | 60.3 µM (active)
13 | CN/C(=N\[N+](=O)[O-])NCc1cnc(Cl)s1 | inactive | – | inactive | inactive | inactive | inactive | inactive | inactive | inactive | – | inactive | – | – | – | –
14 | CCN(CC)C(=O)C(C)Oc1cccc2ccccc12 (stereo unspecified) | inactive | – | inactive | inactive | inactive | – | inactive | inactive | – | 7.47 µM (active) | – | – | 23.6 µM (active) | – | –
15 | COC(=O)NS(=O)(=O)c1ccc(N)cc1 | inactive | inactive | inactive | inactive | inactive | inactive | inactive | – | inactive | – | – | – | – | – | –
16 | CC(C)NC(=O)N1CC(=O)N(c2cc(Cl)cc(Cl)c2)C1=O | inactive | – | inactive | inactive | inactive | inactive | inactive | – | inactive | – | – | 11.8 µM (active) | – | – | –
17 | COP(=S)(OC)Oc1ccc([N+](=O)[O-])c(C)c1 | inactive | inactive | inactive | inactive | inactive | inactive | inactive | inactive | – | 50 µM (active) | inactive | – | – | – | –
18 | COP(=S)(OC)SCn1nnc2ccccc2c1=O | inactive | – | inactive | inactive | inactive | inactive | inactive | inactive | – | 17.3 µM (active) | – | – | – | – | –
19 | CS(=O)(=O)c1cc(C(F)(F)F)ccc1C(=O)c1cnoc1C1CC1 | inactive | inactive | inactive | inactive | inactive | inactive | inactive | inactive | inactive | – | inactive | – | – | – | –

Row | Structure (SMILES) | outcome [1] | outcome [2] | outcome [3] | outcome [4] | outcome [5] | outcome [6] | outcome [7] | outcome [8] | outcome [9] | AC50 [9] | outcome [10] | AC50 [10] | AC50 [6] | AC50 [7] | AC50 [8]
20 | CCOc1cc(C(C)(C)C)ccc1C1COC(c2c(F)cccc2F)=N1 (stereo unspecified) | inactive | – | inactive | inactive | inactive | inactive | inactive | inactive | – | 5.07 µM (active) | – | – | – | – | –
21 | Cn1c(-c2ccccc2)cc(-c2ccccc2)[n+]1C | inactive | inactive | inactive | inactive | inactive | inactive | inactive | inactive | inactive | – | inactive | – | – | – | –
22 | O=C1C2CC=CCC2C(=O)N1SC(Cl)(Cl)Cl (stereo unspecified) | inactive | – | inactive | inactive | inactive | inactive | inactive | inactive | inactive | – | – | – | – | – | –
23 | CC1(C)C(C=C(Cl)Cl)C1C(=O)OC(C#N)c1cccc(Oc2ccccc2)c1 (stereo unspecified) | inactive | inactive | inactive | inactive | inactive | inactive | inactive | inactive | – | 14.9 µM (active) | – | 13.1 µM (active) | – | – | –
24 | CCCCC(O)(Cn1cncn1)c1ccc(Cl)cc1Cl (stereo unspecified) | inactive | inactive | inactive | inactive | inactive | inactive | – | – | – | 61.5 µM (active) | inactive | – | – | 88.4 µM (active) | 76.2 µM (active)
25 | O=C(Nc1ccccc1-c1ccc(Cl)cc1)c1cccnc1Cl | inactive | inactive | inactive | inactive | inactive | inactive | inactive | inactive | inactive | – | – | 17.7 µM (active) | – | – | –
26 | CC(C)N1C(=O)N(c2ccccc2)CSC1=NC(C)(C)C | inactive | inactive | inactive | inactive | inactive | inactive | inactive | inactive | inactive | – | inactive | – | – | – | –
27 | CNC(=O)Oc1cccc2ccccc12 | inactive | – | inactive | inactive | inactive | inactive | inactive | inactive | – | 50 µM (active) | – | – | – | – | –
28 | CCCCC(C#N)(Cn1cncn1)c1ccc(Cl)cc1 (stereo unspecified) | inactive | inactive | inactive | inactive | inactive | inactive | inactive | inactive | inactive | – | inactive | – | – | – | –
29 | N#Cc1c(Cl)cccc1Cl | inactive | inactive | inactive | inactive | inactive | inactive | inactive | inactive | inactive | – | inactive | – | – | – | –
30 | COC(=O)c1c(C(F)F)nc(C(F)(F)F)c(C2=NCCS2)c1CC(C)C | inactive | – | inactive | inactive | inactive | inactive | inactive | inactive | – | 18.5 µM (active) | – | – | – | – | –
31 | Cc1c(COC(=O)[C@@H]2[C@H](/C=C(\Cl)C(F)(F)F)C2(C)C)cccc1-c1ccccc1 | inactive | – | inactive | inactive | inactive | inactive | inactive | inactive | inactive | – | – | – | – | – | –
32 | Cc1cc(C)nc(Nc2ccccc2)n1 | inactive | inactive | inactive | inactive | inactive | inactive | inactive | – | inactive | – | – | – | – | – | –
33 | CNC(=O)N(C)c1nnc(C(C)(C)C)s1 | inactive | – | inactive | inactive | inactive | – | inactive | inactive | inactive | – | – | – | – | – | –
34 | CSC(=O)c1c(C(F)F)nc(C(F)(F)F)c(C(=O)SC)c1CC(C)C | inactive | inactive | inactive | inactive | inactive | inactive | inactive | inactive | inactive | – | inactive | – | – | – | –
35 | COP(=O)(OC)O/C(C)=C/C(=O)N(C)C | inactive | – | inactive | inactive | inactive | inactive | inactive | inactive | inactive | – | – | – | – | – | –
36 | Clc1cccc(C(Cl)(Cl)Cl)n1 | inactive | – | inactive | inactive | inactive | inactive | inactive | inactive | inactive | – | – | – | – | – | –
37 | CCSC(=O)N1CCCCCC1 | inactive | – | inactive | inactive | inactive | inactive | inactive | inactive | inactive | – | – | – | – | – | –

From PubChem BioAssay (EPA / NIEHS)
